Measurements as given in PubChem BioAssay (NCI).
This is part of a sample that, as a whole, favours compounds with a hit. Of some 83,000 tested, about 20% had one in any assay.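 Percent growth is the endpoint: 0 to 100 indicates growth inhibition (40 means 60% inhibition), 0 means no net growth, and negative values indicate cell death.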 Unmarked numbers belong to inactive results. Calls of active or inactive are those of the source. Rule for the calls: active = growth percent below 10; inactive = the rest.

Columns and labels:
Assay in all cases: NCI-60 one-dose screen, 48 h (100 = growth as untreated, 0 = no growth, -100 = all killed)
HCT-15 colon = conditions: 10 µM unless noted
HT29 colon = conditions: 10 µM unless noted
SNB-75 CNS = conditions: 10 µM unless noted
SNB-19 CNS = conditions: 10 µM unless noted
U251 CNS = conditions: 10 µM unless noted
PC-3 prostate = conditions: 10 µM unless noted
SK-MEL-5 melanoma = conditions: 10 µM unless noted
UACC-62 melanoma = conditions: 10 µM unless noted
LOX IMVI melanoma = conditions: 10 µM unless noted
SK-MEL-28 melanoma = conditions: 10 µM unless noted
SK-MEL-2 melanoma = conditions: 10 µM unless noted
EKVX NSCLC = conditions: 10 µM unless noted
SN12C renal = conditions: 10 µM unless noted
UO-31 renal = conditions: 10 µM unless noted
TK-10 renal = conditions: 10 µM unless noted
ACHN renal = conditions: 10 µM unless noted
CAKI-1 renal = conditions: 10 µM unless noted
A498 renal = conditions: 10 µM
HL-60(TB) leukemia = conditions: 10 µM unless noted
CCRF-CEM leukemia = conditions: 10 µM unless noted

| Structure (SMILES) | growth (HCT-15 colon) | growth (HT29 colon) | growth (SNB-75 CNS) | growth (SNB-19 CNS) | growth (U251 CNS) | growth (PC-3 prostate) | growth (SK-MEL-5 melanoma) | growth (UACC-62 melanoma) | growth (LOX IMVI melanoma) | growth (SK-MEL-28 melanoma) | growth (SK-MEL-2 melanoma) | growth (EKVX NSCLC) | growth (SN12C renal) | growth (UO-31 renal) | growth (TK-10 renal) | growth (ACHN renal) | growth (CAKI-1 renal) | growth (A498 renal) | growth (HL-60(TB) leukemia) | growth (CCRF-CEM leukemia) |
| --- | --- | --- | --- | --- | --- | --- | --- | --- | --- | --- | --- | --- | --- | --- | --- | --- | --- | --- | --- | --- |
| COC(=O)[C@@H](C)C[C@H](Cc1ccccc1)NC(=O)c1csc([C@@H](C[C@H](C(C)C)N(C)C(=O)[C@@H](NC(=O)[C@H]2CCCCN2C)C2CC2)OC(C)=O)n1 | 12.3% | -12.4% (active) | 32.3% | 38% | 13.6% | 27.2% | -50.1% (active) | 60% | 8.42% (active) | 60.3% | 5.26% (active) | 42.3% | 43.5% | 39% | 38.6% | 19.6% | 36.9% | 2.41% (active) | -26.3% (active) | 7.66% (active) |
| CCCC(=O)O[C@@H]1C[C@H]2C[C@@H](O[C@@H]3O[C@@H](C)[C@@H](O)[C@@H](O)[C@H]3OC)C[C@@H](C[C@@H](C)/C=C/C=C\C[C@@H]3O[C@@H](C[C@@H]3C)[C@@H](O)C[C@H]3C[C@@]1(O)C(=O)O3)O2 | 54.3% | 60% | 55.4% | 52.4% | 35.6% | 33% | 19.5% | 62.5% | 62.5% | 71.5% | 57.8% | 22.6% | 58.7% | 34.2% | 29% | 62% | 60.9% | 79.9% | 29.9% | 50.9% |
| O=Cc1cn(Cc2ccc(Cl)cc2)c2ccccc12 | 89.7% | 106% | 86.7% | 89.7% | 75.5% | 82.3% | 94.4% | -0.449% (active) | 88.2% | 96.4% | 82.7% | 88.9% | 89.6% | 61.4% | 0.213% (active) | 91.6% | -20.8% (active) | -89.8% (active) | 97.7% | 89.6% |
| COc1ccc2c(c1)c(C1(O)CC(CSC#N)OC1=O)cn2C(=O)c1ccc(Cl)cc1 (stereo not given) | 98.7% | 110% | 83.7% | 99.3% | 102% | 96.2% | 111% | 88.6% | 97.8% | 150% | 80% | 89.6% | 94% | 78.5% | 103% | 94.5% | 82.9% | 153% | 94.6% | 82% |
| O=C([O][Hg][CH2]C1COCC([CH2][Hg][O]C(=O)c2ccccc2)O1)c1ccccc1 (stereo not given) | -83% (active) | 50.4% | 92% | 102% | 58.9% | 91.9% | 102% | 91% | 11.4% | 115% | 105% | 103% | 56.8% | -12.1% (active) | 38.1% | 70.6% | 57.2% | 114% | 23.1% | -10.3% (active) |
| C/C(=C\c1ccn(-c2ccccc2N)n1)[C@@H]1C[C@@H]2O[C@]2(C)CCC[C@H](C)[C@H](O)[C@@H](C)C(=O)C(C)(C)[C@@H](O)CC(=O)O1 | 16.6% | 15.1% | -4.54% (active) | 29.1% | 27.2% | 14.3% | 12.2% | 19.9% | 28.5% | 58.8% | 33.2% | 44.8% | 38% | 41.5% | 51.6% | 46.3% | 40.4% | 13% | 9.72% (active) | 19.6% |
| Nc1ccc2c(c1)oc1ccccc12 | 112% | 92.2% | 81.1% | 110% | 94.4% | 82.6% | 104% | 94.9% | 109% | 104% | 102% | 83.5% | 94.6% | 69.3% | 135% | 102% | 82.5% | 103% | 78.3% | 55.6% |
| O=NNc1ccccn1 | 40.2% | 34.3% | 95.5% | 101% | 80.1% | 82.9% | 99.3% | 85.9% | 71.1% | 100% | 23.3% | 109% | 87.4% | 83.6% | 91% | 11.2% | 43.6% | 96.5% | 73.8% | 126% |
